The list is not random: actives were taken first. Their share in the collection is about 21%.
SARS PLP yeast – blocks SARS-CoV papain-like protease in a yeast assay. hit rate 0.19% among 330,000. Potency, µM (top dose mostly 32.9 µM), usual class: activators. S. cerevisiae expressing SARS-CoV PLpro, growth rescue; further: nearly all actives have a fitted effect of over 55% in size
Pf growth 48h – inhibits P. falciparum growth in the first generation, 48 h; P. falciparum luciferase growth in erythrocytes, 48 h; Potency, µM (top dose mostly 28.7 µM), actives largely listed as inhibitors; hit rate 5.9% among 310,000; AID 504832; active means well fitted inhibition curve with a large enough effect; inconclusive means small, poorly fitted or top-dose-only effect, or another doubt; inactive means no such curve, though single readings can be large or run the other way
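Luminescence readout; reporter = integrated firefly luciferase in P. falciparum. RBC culture at 2% hematocrit, 0.1% parasitemia final, 37 C/5% CO2; decreased signal taken as growth inhibition.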
Pf growth 96h – inhibits malaria parasite growth, 96 h | AID 504834 | P. falciparum luciferase reporter growth, 96 h | Potency, µM (top dose mostly 28.7 µM), hits mostly inhibitors | hit rate 6.9% among 320,000; active means well fitted inhibition curve with a large enough effect; inconclusive means small, poorly fitted or top-dose-only effect, or another doubt; inactive means no such curve, though single readings can be large or run the other way
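Infected RBCs, 2% Hct / 0.05% parasitemia final; luciferase-reporter P. falciparum; cpd 96 h, 37 C, 5% CO2; luciferase detection reagent; luminescence.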
Shiga inhibitor – inhibitors of Shiga toxin in Vero cells; Vero cells, Shiga toxin protein synthesis inhibition reporter; inhibition, % at 38.7 µM; hit rate 9.2% among 290,000; AID 2315; in the data active means inhibition mostly above about 28%, no sharp cut-off; inactive means mostly below about 43%
NS1 inh – inhibitors of influenza NS1 protein function; Potency, µM (titrated, usually from 46.1 µM); AID 2326; hit rate 0.4% among 270,000; further: actives are rising curves; nearly all actives have a fitted effect of over 50% in size
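S. cerevisiae expressing influenza A NS1, grown in glucose, washed, then diluted 1:100 into pH 6.0 -URA galactose medium with 23 nl compound. Growth recovery read as OD600; NS1-free strain serves as control.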
Cycloheximide cs – counter-screen for Shiga toxin inhibitors: cycloheximide protein synthesis inhibition; cell reporter, cycloheximide protein synthesis inhibition counterscreen; max response, %; hit rate 12% among 300,000; in the data active means max response mostly above about 13%, no sharp cut-off; inactive means mostly below about 14%; further: read at 38.3 µM for the half of the compounds with a filed dose
Of the large screens only hits and unclear results are named; the others gave an inactive call; ! = a repeat was not active. Unless noted, the call rests on the fitted dose curve.

c1ccc(CC(Nc2ccccn2)c2ccccc2)cc1 (stereo not drawn)	Pf growth 48h inconclusive, Pf growth 96h 14.7µM, Cycloheximide cs 18.0 (no result: NS1 inh)
O=C(CCc1ccccc1)c1ccc2c(c1)OCCCO2	Pf growth 48h inconclusive, Shiga inhibitor 125.0, Cycloheximide cs 69.2 (no result: Pf growth 96h)
Cc1ccc(CN2[C@@H](CC3CCCCC3)COCCS2(=O)=O)cc1	Pf growth 96h inconclusive
COC(=O)[C@@H]1C(c2c(OC)cc(OC)cc2OC)=NO[C@H]1C(=O)OC	none
CC(C)c1cc(C(C)C)c(S(=O)(=O)NNC(=O)c2ccncc2)c(C(C)C)c1	none
OCCCNC(=S)Nc1ccc(Oc2ccccc2)cc1	none
N#Cc1cccc(NC(=O)Cc2ccccc2)c1	Pf growth 96h inconclusive
CC(=O)Nc1cc2nn(-c3ccccc3)nc2cc1C	Pf growth 96h 13.1µM, Shiga inhibitor 82.9, Cycloheximide cs 59.4
CC(C)(C)N(NC(=O)Nc1ccc(Cl)c(Cl)c1)C(=O)c1ccccc1	Pf growth 48h 12µM, Pf growth 96h inconclusive
O=C(NCc1ccc2c(c1)OCO2)c1ccc2c(c1)OCCO2	Shiga inhibitor 18 (no result: Pf growth 48h)
COCCCNc1oc(COc2ccc(Cl)cc2Cl)nc1C#N	Pf growth 96h 13.1µM (no result: Pf growth 48h)
S=c1[nH]nc(Cn2c(-c3ccccn3)nc3ccccc32)n1-c1ccc2c(c1)OCCO2	Pf growth 96h inconclusive, Shiga inhibitor 84.5, Cycloheximide cs 62.5
O=C(CN1CCN(S(=O)(=O)c2ccc(Br)cc2)CC1)Nc1ccc2c(c1)OCCO2	Pf growth 48h inconclusive, Pf growth 96h inconclusive
COc1cccc(Nc2n[nH]c(=S)s2)c1	none
O=C(c1cn(Cc2ccccc2)c2ccccc12)C1CC1	Cycloheximide cs 12 (no result: NS1 inh)
CC(=O)Oc1ccc(-c2cccc(C(=O)OCC(=O)N(C)c3ccccc3)c2)cc1	Pf growth 96h 14.7µM
Oc1c(C(c2ccco2)N2CCN(C(c3ccccc3)c3ccccc3)CC2)sc2ncnn12 (stereo not drawn)	Pf growth 96h 4.15µM (no result: Pf growth 48h)
CCOC(=O)/C(C#N)=C/c1ccc(N2CCN(C)CC2)cc1	Cycloheximide cs 28.8
O=C(Nc1cccc(NC(=O)c2ccc(-c3cccc(Br)c3)o2)c1)c1ccco1	Pf growth 48h inconclusive, Shiga inhibitor 73, Cycloheximide cs 58
Cc1noc(NS(=O)(=O)c2ccc(N/C=C\C(=O)c3cccc4ccccc34)cc2)c1C	Pf growth 96h inconclusive (no result: NS1 inh)
Cc1cccc(NC(=O)c2cnc3sccn3c2=O)c1	Shiga inhibitor 77, Cycloheximide cs 56
CCCCCCCCCCCC(=O)c1c(O)cccc1O	none
O=C(/C=C/c1cccc([N+](=O)[O-])c1)Nc1ccccn1	Pf growth 96h inconclusive (no result: NS1 inh)
Cn1cccc1CNC(=S)Nc1ccccc1F	none (no result: NS1 inh)
O=C(COc1ccc(S(=O)(=O)N2CCCCC2)cc1)NC1CCCCC1	Pf growth 48h 8.3µM, Pf growth 96h inconclusive
CCS(=O)(=O)c1ccc2oc(SCC(=O)N3CCCCC3)nc2c1	none (no result: NS1 inh)
CCOC(=O)C1CCCN(C(=O)CSc2nc(C)cc(C)n2)C1 (stereo not drawn)	none
O=C1Nc2ccc(Cl)cc2[C@@](C#CC2CC2)(C(F)(F)F)O1	none (no result: Pf growth 48h, Pf growth 96h, NS1 inh)
CC(NC(=O)C1c2ccccc2Oc2ccccc21)C1CCCO1 (stereo not drawn)	none (no result: NS1 inh)
CCOCCCNC(=O)c1ccc2c(c1)OCO2	Shiga inhibitor 58, Cycloheximide cs 23 (no result: Pf growth 96h)
Cc1ccccc1NC(=O)/C(C#N)=C/c1ccccc1C(F)(F)F	none
Cc1ccc(CN2CCN(Cc3cccn3-c3ccccn3)CC2CCO)cc1 (stereo not drawn)	none
O=C(Nc1sc2c(c1C(=O)Nc1cccc(Cl)c1)CCCC2)c1cccs1	none (no result: SARS PLP yeast, Pf growth 48h, Pf growth 96h, NS1 inh)
CC(C)CNC(=O)NC1(C(F)(F)F)Oc2ccccc2O1	none (no result: NS1 inh)
CC(C)[C@H](N)C(=O)N[C@@H](CCC(N)=O)C(=O)NCC(=O)N[C@@H](CCC(=O)O)C(=O)N[C@@H](CCC(=O)O)C(=O)N[C@@H](CO)C(=O)N[C@@H](CC(N)=O)C(=O)N[C@@H](CC(=O)O)C(=O)N[C@@H](CCCCN)C(=O)O	none (no result: SARS PLP yeast, Pf growth 48h, Pf growth 96h, NS1 inh)
COc1ccc(OC)c(NC(=O)C2CC(=O)N(Cc3ccco3)C2)c1 (stereo not drawn)	Pf growth 48h inconclusive (no result: Shiga inhibitor, NS1 inh, Cycloheximide cs)
COc1ccc(/C(C)=N/NC(=O)C2CC2)cc1	Shiga inhibitor 42
CC(=O)c1ccc2c(c1)OCCOCCOc1ccccc1OCCOCCO2	none
COc1ccccc1-c1ccc(SCc2ccc(F)cc2)nn1	Shiga inhibitor 65, Cycloheximide cs 39 (no result: NS1 inh)
O=C(CCn1c(=S)oc2ccccc21)NCCC1=CCCCC1	none
CCOC(=O)C1CCN(C(=O)c2cc(COc3ccc(F)cc3F)on2)CC1	Shiga inhibitor 126.5, Cycloheximide cs 63.2
CC[n+]1c(/C=C/c2ccc(N(C)C)cc2)ccc2ccccc21	Pf growth 48h 0.66µM, Pf growth 96h 0.41µM, Shiga inhibitor active, Cycloheximide cs 24
Nc1c(C(=O)Nc2ccccc2)nnn1-c1ccc2c(c1)OCCO2	Shiga inhibitor 74, Cycloheximide cs 34
Cc1ccc(-n2c(C)cc(C(=S)N3CCOCC3)c2C)cc1C	Pf growth 48h inconclusive, Pf growth 96h 10µM
COc1ccc(C(=O)O/N=C(\N)Cc2ccc(Cl)cc2)cc1OC	Pf growth 48h 7.38µM, Pf growth 96h 10.4µM
COc1cc(/C=N/NC(=O)c2c(C)nc3ccc(Cl)cn23)cc(OC)c1OC	none
COc1ccccc1-n1cc(C(=O)NCC(=O)N2CCN(c3ccccc3)CC2)c2ccccc2c1=O	Shiga inhibitor 50, Cycloheximide cs 30
Cc1ccc(-c2nnn(CC(=O)N(Cc3ccccc3)C(C(=O)NC(C)(C)C)c3ccncc3)n2)o1 (stereo not drawn)	Pf growth 48h inconclusive
O=C(c1cc(COc2ccc(F)cc2F)on1)N1CCN(C2CCCC2)C(=O)C1	Pf growth 48h 8.3µM
Cc1cc(=O)oc2cc(OCC(=O)N/N=C/c3ccccc3[N+](=O)[O-])ccc12	Pf growth 96h inconclusive
O=C(Cn1cnc2ccccc21)Nc1cc(C(F)(F)F)ccc1N1CCOCC1	Pf growth 48h 4.7µM, Pf growth 96h 4.1µM
Cc1cccc(NC(=S)NCCc2ccccc2)c1C	Pf growth 48h inconclusive, Pf growth 96h inconclusive
Cc1c(Cl)cccc1NC(=O)CNC(=O)c1ccco1	none
COc1ccc(CC(=O)Nc2cccc(/C(C)=N/NC(=O)C3(C)CC3(Br)Br)c2)cc1 (stereo not drawn)	Pf growth 48h inconclusive, Pf growth 96h inconclusive
CCOc1ccc(NC(=O)COc2ccc3c(c2)CCC3)cc1OC	none (no result: Shiga inhibitor, NS1 inh, Cycloheximide cs)
CCc1c(C)sc(NC(=O)OC)c1C(N)=O	Pf growth 96h 4.1µM
CC1(C)Cc2c(sc3c2c(=O)n(-c2cccc(Cl)c2)c(=O)n3CC(N)=O)CO1	Pf growth 96h inconclusive
COCCNc1cc(C)nc2c(-c3ccccc3OC)c(C)nn12	Pf growth 96h 2.3µM
COC(=O)c1ccc(C23CC4(C2)[C@H](CN(Cc2ccc(C(F)(F)F)cc2)[C@@H]4c2ccccc2)C3c2ccc(C(F)(F)F)cc2)cc1 (stereo partly drawn)	Pf growth 48h inconclusive, Pf growth 96h 10µM
COc1cccc(/C=C/C(=O)NCc2ccc(S(N)(=O)=O)cc2)c1	none
COc1ccc(CC(=O)Nc2cccc(-c3nnc(-c4ccc(C)cc4)o3)c2)cc1OC	Pf growth 48h inconclusive, Cycloheximide cs 25

Screens from PubChem.
